# Experimental data reported in PubChem BioAssay AID1498 (National Center for Advancing Translational Sciences (NCATS), 2009).
# Records with an inconclusive call do not appear. Calls of active or inactive are those of the source. The call rests on the fitted dose curve.
# Assay: Confirmation Concentration-Response Assay for Modulators of Lamin A Splicing
# Conditions: HeLa lamin A splicing GFP/RFP minigene, Acumen, 48 h; RFP activity: RFP channel at top concentration, at 46.1 µM; ratio activity: GFP/RFP ratio at top concentration, at 46.1 µM; series mostly up to 46.1 µM
# Summary of the method: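 S3 HeLa cells stably expressing lamin A-EGFP splicing minigene and DsRed2, 600 cells/well in Opti-MEM with 2% FBS, compounds 48 h at 37C; laser-scanning cytometry (488 nm), GFP/RFP total intensity ratio analysed; 0.5% DMSO.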
Structure (SMILES),RFP activity [%],ratio activity [%],outcome
O=C(c1ccc(Cl)c(Cl)c1)N1CCC(=O)N(C(COCc2cccc(C(F)(F)F)c2)Cc2ccccc2)CC1 (stereo not given),13.3,-24.5,inactive
C/C(=N\NC(=O)C(c1ccncc1)N1CCOCC1)c1ccc(Br)cc1 (stereo not given),7.84,-18.1,inactive
CC(=O)c1c(C)[nH]c(C(=O)Nc2c(C)n(C)n(-c3ccccc3)c2=O)c1C,1.7,-9.7,inactive
COc1ccc(O)c(/C=N/NC(=O)c2ccc(OCc3cccc(Br)c3)cc2)c1,-32.5,-5.52,inactive
Cc1noc(C)c1-c1ccc2ncnc(NCc3cccc(-c4ccccc4)c3)c2c1,22.9,-27.8,inactive
